Screening results as filed in PubChem.
FLuc inh: inhibitors of firefly (Photinus pyralis) luciferase. purified P. pyralis luciferase, luminescence, biochemical. Potency, µM (doses to about 115 µM), most hits filed as inhibitors. 76,000 compounds, 2.5% hits; further: nearly all actives have a fitted effect of over 65% in size
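Inhibitors were tested against purified firefly luciferase in a biochemical, low-substrate format (both substrates at 10uM) and luminescence measured with a CCD imager.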
NPR1 antag: human Npr1 receptor antagonism. HEK293 hNpr1 GloSensor cGMP, ANP-stimulated luminescence. 76,000 compounds, 1.6% hits. P16066. Potency, µM (highest dose often 46.3 µM), for the others: at the top dose activity change, negative = inhibition, usual class: inhibitors; calls by dose curve; further: nearly all actives have a fitted effect of over 60% in size
Target sequence (P16066 whole entry, looked up): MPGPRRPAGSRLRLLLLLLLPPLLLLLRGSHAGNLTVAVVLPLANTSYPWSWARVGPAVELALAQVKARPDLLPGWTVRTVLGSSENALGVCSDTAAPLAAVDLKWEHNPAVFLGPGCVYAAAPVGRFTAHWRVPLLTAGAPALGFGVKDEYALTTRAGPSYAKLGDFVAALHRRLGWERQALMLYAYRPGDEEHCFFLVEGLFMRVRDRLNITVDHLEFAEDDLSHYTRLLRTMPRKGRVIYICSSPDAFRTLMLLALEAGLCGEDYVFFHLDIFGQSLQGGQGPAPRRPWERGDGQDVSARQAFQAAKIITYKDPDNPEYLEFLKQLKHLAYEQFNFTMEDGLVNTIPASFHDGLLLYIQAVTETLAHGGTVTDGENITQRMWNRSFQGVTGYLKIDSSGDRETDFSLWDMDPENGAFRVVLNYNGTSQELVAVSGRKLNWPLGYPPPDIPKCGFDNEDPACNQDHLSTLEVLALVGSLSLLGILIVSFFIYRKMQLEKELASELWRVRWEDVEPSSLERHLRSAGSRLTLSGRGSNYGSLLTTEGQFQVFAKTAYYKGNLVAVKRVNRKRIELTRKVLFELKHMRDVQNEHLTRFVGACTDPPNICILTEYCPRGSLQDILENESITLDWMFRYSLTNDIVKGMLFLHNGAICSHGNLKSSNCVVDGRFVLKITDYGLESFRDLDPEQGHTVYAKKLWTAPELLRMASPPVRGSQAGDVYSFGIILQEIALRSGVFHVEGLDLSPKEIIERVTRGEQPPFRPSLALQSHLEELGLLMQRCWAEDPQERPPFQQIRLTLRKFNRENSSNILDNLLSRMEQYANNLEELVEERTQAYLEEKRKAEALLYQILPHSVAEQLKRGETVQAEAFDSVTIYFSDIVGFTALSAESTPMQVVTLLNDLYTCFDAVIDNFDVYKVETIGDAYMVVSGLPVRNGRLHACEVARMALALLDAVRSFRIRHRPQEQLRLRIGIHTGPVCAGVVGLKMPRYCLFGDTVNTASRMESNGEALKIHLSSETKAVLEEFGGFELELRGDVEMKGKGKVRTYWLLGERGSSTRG
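Compound pre-incubated 30 min at room temperature on GloSensor-loaded HEK293 cells stably carrying hNpr1 and the pGS-40F cGMP biosensor. Stimulation uses hNppA at 0.1 nM final; luminescence is taken at baseline and 20 min post-agonist.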
3T3 cytotox: kills NIH 3T3 cells. 94,000 compounds, 4.3% hits. Potency, µM (doses to about 96.7 µM), without a hit: top-dose activity change, negative = cytotoxicity, actives largely listed as inhibitors. NIH 3T3 viability, CellTiter-Glo ATP luminescence, 48-72 h. AID 1345082; further: nearly all actives have a fitted effect of over 55% in size
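Cytotoxicity was measured by CellTiter-Glo ATP luminescence after 48 or 72 h compound exposure at 37 °C. Mouse NIH 3T3 fibroblasts were seeded at 400 cells/well and dosed by 23 nL pin transfer.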
HEK293 tox: kills HEK 293 cells; HEK 293 viability, ATP luminescence (CellTiter-Glo), 48-72 h; Potency, µM (highest dose often 115 µM), inactives show at the highest dose activity change, negative = cytotoxicity, actives largely listed as inhibitors; 94,000 compounds, 6.6% hits; further: nearly all actives have a fitted effect of over 60% in size
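HEK 293 seeded at 250 cells/well receive compound via pintool. After 48 or 72 hr at 37 degree Celsius, 5% CO2 and 95% humidity, CellTiter-Glo is dispensed and luminescence read following 10 min at room temperature.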
* hit, by the source's call; i = inactive; ? = inconclusive; · = no result given; [ ] = remark or other dose. Only some compounds are listed: those with a hit (about 11% of all), similar ones and a draw of the others. Unless noted, the call rests on the fitted dose curve; in most records, active means well fitted curve in the direction sought with a large enough effect; inconclusive means small, poorly fitted or top-dose-only effect, or another doubt; inactive means no such curve, though single readings can be large; an effect the other way counts as inactive or inconclusive. On the % scale 0 is the no-effect control and ±100 the full control effect; potency means the concentration at half of the fitted maximal effect.

SMILES	FLuc inh	NPR1 antag	3T3 cytotox	HEK293 tox
COc1ccc(-c2cnc3n[nH]c(-c4ccc(F)cc4C)c3n2)cc1	i	-1%[70.6 µM]	32µM*	45µM*
O=C(NCCc1ccccc1)N1CCC(Cc2nncn2CC2CC2)CC1	·	·	-8%	4%
CN1CCN(c2ccc(-c3nccc4c(=O)cc(N(C)c5ccccc5)oc34)cn2)CC1	?	-1%[70.6 µM]	?	?
CC(C)CNC(=O)N1CC(Oc2ccc(-c3nc(-c4ccccc4)no3)cc2)C1	i	0.5µM*	-27%	?
Cc1ccc(CNC(=O)c2ccc(-c3ccc(N4CCCCC4)nc3)cc2)o1	14µM*	-15%	-10%	?
COc1ccc(-c2cc(-c3ccncc3)c3cncn3c2)cc1OC	i	1%[70.6 µM]	25µM*	?
COc1ccccc1N1CCN(C(=O)[C@@H]2Cc3c[nH]c4cccc(c34)[C@H](CC(C)C)N2)CC1	i	-2%	?	?
CCC(CC)C(=O)NC[C@@H]1C=C(C)[C@H](Cc2nc3c(C)cccc3[nH]2)C[C@H]1C(C)C	i	-14%[70.6 µM]	?	45µM*
COc1ncc(-c2nccc3c(=O)cc(N(C)c4ccccc4)oc23)cn1	i	1%[70.6 µM]	32µM*	-26%[172 µM]
COc1cccc(C(=O)N2C(C(=O)NCc3ccccc3)COC23CCN(C(=O)CC(C)C)CC3)c1 (stereo not given)	i	-13%	-21%	-8%
Cn1ncc2c(C(=O)N3CCCC3)cc(-c3ccccc3)nc21	·	·	-28%[138 µM]	?
COc1ccc(-c2ccc3c(c2)C(=O)N2CC[C@H](NS(=O)(=O)c4cccs4)[C@H]2C(=O)N3)cc1	?	?	?	22µM*
Cc1cc2c(-c3ccc(CO)cc3)nc(-c3c(C)noc3C)cc2[nH]1	i	-1%[70.6 µM]	10µM*	?
CC1=C[C@@H](CN2CCC(C(N)=O)CC2)[C@H](C(C)C)C[C@H]1Cc1nnc(-c2ccccc2F)o1	i	1%	?	?
COc1cccc(C(=O)N2CC(Oc3ccccc3-c3nc(-c4ccccc4)no3)C2)c1	?	-8%	?	20µM*
CSc1ccc(-c2cccc(CN3CCC(N[S+](=O)([O-])c4cccc(C(F)(F)F)c4)CC3)c2)cc1	·	·	10µM*	13µM*
CNC(=O)c1cc(C2CC2)nc2onc(C3CCCN3C(=O)c3cccc(OC)c3)c12 (stereo not given)	·	·	-12%	-14%
O=C1NC(=NC2CCCCC2)C2(CCN(CC3CCCCC3)C2)N1c1cc(F)cc(F)c1 (stereo not given)	·	·	32µM*	32µM*
OCc1cccc(-c2ccc3ncc(Nc4cccc(F)c4)n3n2)c1	i	-24%[70.6 µM]	28µM*	56µM*
CC(C)C[C@@H]1N[C@H](C(=O)NCC2CC2)Cc2cn(Cc3ccncc3)c3cccc1c23	i	-16%[70.6 µM]	?	35µM*
O=C(Nc1cccc(C(F)(F)F)c1)c1nc2c(o1)CCN(Cc1cccs1)CC2	8.9µM*	?	?	?
COc1ccc(-c2ccc(C(=O)Nc3cccc(C(F)(F)F)c3)cc2)nn1	·	·	-15%	?
O=C(Cc1ccccc1)Nc1ccc([C@@H](O)[C@H]2COCC(=O)N2Cc2ccc(C(F)(F)F)cc2)cc1	i	0%	79µM*	?
COCCOC(=O)C1=C(C)N=C2SC=C(CC(=O)NCc3cccc(F)c3)N2C1c1ccccc1 (stereo not given)	i	-2%	-26%	?
C[S+](=O)([O-])N1CCc2nc(-c3ccccc3)nc(-c3ccc(Cl)cc3)c2C1	i	4%	-16%	-16%
SMILES	FLuc inh	NPR1 antag	3T3 cytotox	HEK293 tox
Cc1ccccc1-c1cc(-c2ccc(=O)[nH]c2)c2cncn2c1	i	-12%[70.6 µM]	25µM*	71µM*
COc1ccccc1-c1ccc(CN2CCCCC2C(=O)NCc2cccc(C(F)(F)F)c2)cc1 (stereo not given)	·	·	?	28µM*
Cc1cccc(-c2noc([C@@H]3Cc4nc[nH]c4CN3C(=O)c3ccc(-c4ccccc4)cc3)n2)c1	i	-26%	20µM*	35µM*
O=C1NC(=NC2CCCCC2)C2(CCN(Cc3ccc(F)cc3)C2)N1c1cc(F)cc(F)c1 (stereo not given)	·	·	32µM*	?
CC(=O)Nc1ccc(CC(=O)NCCc2noc(-c3ccccc3)n2)cc1	·	·	-17%	i
CC(C)c1noc(CN(C)C(=O)c2csc3nc(-c4ccc(F)cc4)cn23)n1	i	?	?	45µM*
c1ccc(CN2CCNc3cc(-c4ccoc4)ncc3C2)cc1	?	-12%[70.6 µM]	?	?
COc1ccnc(N2CCC(CO)(Cc3ccccc3C(F)(F)F)CC2)n1	i	-7%	?	?
CCN1c2cc(C(=O)Nc3cccc(C#N)c3)ccc2C(=O)N2CCCCCC21 (stereo not given)	i	-14%	?	16µM*
CCn1cc(CN(C)C(=O)c2ccc3c(c2)C(O)CCCCCN3C)c(C)n1 (stereo not given)	i	?	?	?
COc1ccc(NC(=O)N[C@@H]2C=C[C@@H](c3c(C)nn(-c4ccccn4)c3C)C2)cc1	?	-19%[70.6 µM]	112µM*	71µM*
Cn1nc(C2CCCN2)c2c(C(=O)NC3CC3)cc(C3CC3)nc21 (stereo not given)	·	·	i	i
NC(=O)c1noc2c1CN(c1cc(-c3ccccc3)nc3ccnn13)CC2	i	-21%	?	45µM*
Cc1ccccc1C(=O)N1CCCC2(CN[S+](=O)([O-])c3cccnc3N2)C1 (stereo not given)	·	·	-19%	?
CCOc1ccc(NC(=O)c2cc3n(n2)CC(c2ccc4c(c2)OCO4)OC3)cc1 (stereo not given)	?	16µM*	?	22µM*
CNC(=O)CCn1ncc2cc(OCc3ccccc3-c3ccc(F)c(Cl)c3)ccc21	?	?	79µM*	100µM*
O=C(NCC1CC1)c1nc2c(o1)CCN(Cc1cccc(O)c1)CC2	?	4%[70.6 µM]	100µM*	?
CC(C)CCN1CCOc2cc(C(=O)N(C)c3cccnc3)ccc2C1	i	-15%[70.6 µM]	?	112µM*
Cc1ncoc1C(=O)N1CCC([C@H]2[C@@H](Oc3ccccc3)CN2C(C)C)CC1	·	·	-24%	-18%
Cc1cc(C(=O)NCC23CCC=C2N(C)C(=O)CC3)n(C)n1 (stereo not given)	·	·	-18%	i
CC1(CCCCN2CCOCC2)COc2ccc(C(=O)Nc3ccc4[nH]ccc4c3)cc2N1 (stereo not given)	i	?	-29%	?
